Screening data deposited in PubChem BioAssay by National Center for Advancing Translational Sciences (NCATS).
Most compounds without a hit are left out; they make up all but 12% or so of the library.
L3MBTL1 block: L3MBTL1 (human) inhibition | AlphaScreen L3MBTL1–H3K9me1 peptide binding | Potency, µM (titrated, usually from 57.1 µM), for the others: at the top dose activity, negative = inhibition, usual class: inhibitors | Q9Y468 | 230,000 compounds, 0.66% hits; note: % is set by controls: 0 for no effect and ±100 for the full control effect; nearly all actives have a fitted effect of over 60% in size
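L3MBTL1 50 nM + b-AHA-H3(1-15)K9me1 75 nM, 30 min RT; compound added, 30 min RT; streptavidin donor/Ni-chelate acceptor beads 10 ug/mL each final, 30 min RT dark; AlphaScreen read.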
G9a block: G9a (human) methyltransferase inhibition; Q96KQ7; G9a H3K9 monomethylation, AlphaScreen, 2 h; Potency, µM (series often up to 102 µM), without a hit: at the highest dose activity, negative = inhibition, usual class: inhibitors; 350,000 compounds, 8.8% hits; note: % is set by controls: 0 for no effect and ±100 for the full control effect; nearly all actives have a fitted effect of over 75% in size
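Methyltransferase reactions run at room temperature for 2 h (20 nM enzyme, 500 nM biotin-H3K9 peptide, 20 uM SAM) after a 15 min compound preincubation; product detected by AlphaScreen beads and anti-H3K9me1 antibody.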
BAZ2B block: blocks human BAZ2B; Q9UIF8; Potency, µM (top dose mostly 114 µM), for inactives: at the highest dose activity change, negative = inhibition, most hits filed as inhibitors; 360,000 compounds, 4.4% hits; AlphaScreen BAZ2B-H3K14Ac peptide displacement; AID 504333; note: % is set by controls: 0 for no effect and ±100 for the full control effect; nearly all actives have a fitted effect of over 60% in size
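Compounds, titrated to a top concentration of 110 uM, were incubated 30 min at room temperature with preformed BAZ2B/acetyl-K14 H3 peptide complex (50 nM each). Proximity signal was measured by AlphaScreen after 20 min with beads.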
JMJD2A Tudor: inhibitors of human JMJD2A Tudor domain; O75164; AlphaScreen JMJD2A-Tudor / H3K4me3 peptide binding; Potency, µM (titrated, usually from 114 µM), inactives show at the top dose activity change, negative = inhibition, actives largely listed as inhibitors; 390,000 compounds, 4.4% hits; AID 504339; note: % is set by controls: 0 for no effect and ±100 for the full control effect; nearly all actives have a fitted effect of over 50% in size
Target sequence (O75164 whole entry, looked up, the tested form may be a part): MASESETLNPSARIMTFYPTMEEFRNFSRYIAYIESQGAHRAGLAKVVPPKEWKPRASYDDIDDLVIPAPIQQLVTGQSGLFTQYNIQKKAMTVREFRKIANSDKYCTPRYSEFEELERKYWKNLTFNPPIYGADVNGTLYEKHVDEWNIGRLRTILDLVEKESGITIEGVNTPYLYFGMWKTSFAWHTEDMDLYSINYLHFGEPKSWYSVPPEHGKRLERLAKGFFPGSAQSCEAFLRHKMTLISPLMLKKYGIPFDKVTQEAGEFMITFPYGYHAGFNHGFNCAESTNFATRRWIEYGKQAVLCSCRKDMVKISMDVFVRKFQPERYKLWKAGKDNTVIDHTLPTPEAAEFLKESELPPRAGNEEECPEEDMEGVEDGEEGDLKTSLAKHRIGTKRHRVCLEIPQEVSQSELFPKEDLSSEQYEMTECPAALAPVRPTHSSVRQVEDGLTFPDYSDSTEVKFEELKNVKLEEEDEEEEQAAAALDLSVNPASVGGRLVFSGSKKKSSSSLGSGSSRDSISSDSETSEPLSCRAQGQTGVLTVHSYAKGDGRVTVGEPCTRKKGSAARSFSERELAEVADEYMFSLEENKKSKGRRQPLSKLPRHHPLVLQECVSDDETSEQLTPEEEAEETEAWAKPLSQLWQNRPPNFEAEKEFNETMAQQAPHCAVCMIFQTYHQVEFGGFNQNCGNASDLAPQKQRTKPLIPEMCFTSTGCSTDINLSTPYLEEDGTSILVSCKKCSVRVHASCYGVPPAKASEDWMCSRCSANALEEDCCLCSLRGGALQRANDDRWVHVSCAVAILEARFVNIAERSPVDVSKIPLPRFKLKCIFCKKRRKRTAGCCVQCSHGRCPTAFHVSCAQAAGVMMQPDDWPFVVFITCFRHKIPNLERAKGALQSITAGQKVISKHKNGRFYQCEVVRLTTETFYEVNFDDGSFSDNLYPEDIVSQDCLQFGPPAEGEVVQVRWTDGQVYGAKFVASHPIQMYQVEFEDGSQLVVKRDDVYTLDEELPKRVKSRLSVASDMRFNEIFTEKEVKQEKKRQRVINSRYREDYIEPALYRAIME
HP1b chromo inh: HP1-beta chromodomain-methylated histone interaction inhibition. 390,000 compounds, 0.56% hits. Potency, µM (doses to about 114 µM), without a hit: top-dose activity change, negative = inhibition, most hits filed as inhibitors. AID 540317. AlphaScreen HP1-beta / biotin-H3K9me3 peptide binding; note: nearly all actives have a fitted effect of over 70% in size
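Compound inhibition of the preformed complex between 50 nM HP1-beta and 50 nM biotinylated H3K9me3 peptide was read by AlphaScreen. Buffer was PBS pH 7.4 with 0.01% Tween-20. Incubations ran 30 min at room temperature, with 10 ug/mL donor/acceptor beads.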
Sfp PPTase inh: blocks B. subtilis Sfp PPTase activity; Q9F4F7; Biochemical Sfp PPTase activity, qHTS; Potency, µM, inactives show largest response in the series, negative = inhibition, actives largely listed as inhibitors; 310,000 compounds, 3.5% hits;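 note: the enzyme is Sfp with the accession as filed and its product quenches rhodamine fluorescence; 0% = enzyme reaction without inhibitor and -100% = no enzyme wells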
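Fluorescence-quenching assay: 15 nM Sfp-PPTase preincubated 15 min at room temperature with compound, then 5 uM rhodamine-CoA and 12.5 uM BHQ-2-labelled YbbR peptide added. Fluorescence (ex 525/em 598 nm) read at start and after 30 min; difference gives rate.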
Active calls of the source: *; ? = inconclusive; . = not tested or not shown; ! = not active in a repeat; [ ] = another dose, or the depositor's remark. Calls come from the whole dose curve; as a rule, active = well fitted curve in the direction sought with a large enough effect; inconclusive = small, poorly fitted or top-dose-only effect, or another doubt; inactive = no such curve, though single readings can be large; an effect the other way counts as inactive or inconclusive. Potency is the fitted concentration of half-maximal effect.

SMILES	L3MBTL1 block	G9a block	BAZ2B block	JMJD2A Tudor	HP1b chromo inh	Sfp PPTase inh
O=C(O)CC1C(=O)NCCN1CCCc1ccccc1 (configuration not stated)	-2%	28µM*	1%	-20%	25%	11%
CC(=O)NC1CCC(=O)C=C1c1ccccc1 (configuration not stated)	.	.	.	-8%	23%	.
COc1ccc(NC(=O)CCCN2C(=O)CN(C)C2=O)c(OC)c1	-5%	-6%[12.7 µM]	50µM*	50µM*	-12%	.
COc1ccc(OCc2ccc(-c3nc(C#N)c(NCc4cccnc4)o3)o2)cc1	.	13µM*	18µM*	32µM*	-14%	.
CCCCCCCN1N=C(C)C(C(=O)c2ccccc2)C1=O (configuration not stated)	.	?	?	50µM*	5%	10%
N#CCCCCn1ccc(NC(=O)c2ccc(Cl)cc2O)n1	.	.	.	-6%	3%	.
Cc1ccc(-c2ccccc2NC(=O)C2C3C=CC(C3)C2C(=O)O)o1 (configuration not stated)	-4%	?	56µM*	-31%	-7%	25µM*
O=C(c1ccco1)[C@@H]1[C@@H]2C(=O)N(c3ccccc3)C(=O)[C@@H]2C2c3ccccc3C=CN21 (some centres not stated)	-21%	16%[2.33 µM]	79µM*	50µM*	-35%	?
Brc1ccc(OCCOCCN2CCOCC2)cc1	.	-40%[12.7 µM]	-3%	-12%	8%	12%
COc1ccc(OC)c(C2C(C(C)=O)=C(O)C(=O)N2CCc2ccc(OC)c(OC)c2)c1 (configuration not stated)	-1%	?	-5%	-29%	25%	-14%
CCn1cc2nc(SCC(=O)Nc3ccc(OC)cc3OC)n(Cc3ccc(Cl)cc3)c(=O)c2n1	.	-35%[59 µM]	-16%	-21%	9%	.
O=C(CN1CCN(c2ccc(O)cc2)CC1)Nc1ccc(S(=O)(=O)N2CCCC2)cc1	-16%	.	.	50µM*	?	.
COc1cc2ccccc2cc1C(=O)Nc1ccc2oc(-c3ccc(F)cc3)nc2c1	.	-2%[59 µM]	-2%	-23%	34%	.
CCOC(=O)c1c(CC(C)C)csc1/N=C/C1C(=O)CCCC1=O	.	50µM*	?	-27%	0%	?
Cc1ccc(-c2csc3nc4c5ccccc5c(NCCCN5CCOCC5)nn4c(=O)c23)cc1	21%	.	-5%	.	.	6%
CCCCCn1c(=N)n(CC(O)COc2cccc(C)c2)c2ccccc21 (configuration not stated)	.	-4%[59 µM]	-16%	-11%	32%	.
NC(N)=NS(=O)(=O)c1ccc(NC(=S)NC(=O)c2sc3ccccc3c2Cl)cc1	4%	?	-32%	-23%	-9%	56µM*
CCOc1ccc(CCNC(=O)C2CCN(C(=O)N(C)C)CC2)cc1OCC	8%	-6%[59 µM]	2%	89µM*	10%	9%
COc1ccc(C)cc1NC(=O)Nc1ccccc1OCc1cc(=O)n2ccccc2n1	.	13%[59 µM]	8%	-9%	18%[57 µM]	.
Cc1nc(C/C(=N\N)c2ccc(O)cc2O)cs1	-3%	32µM*	-22%	-17%	8%	-15%
O=C(O)c1ccccc1Nc1ccccc1	4%	24µM*	-6%	-23%	20%	25%
CCOC(=O)c1ccc(N2C(=O)c3n[nH]c(-c4ccco4)c3C2c2cccc(O)c2)cc1 (configuration not stated)	.	?	.	?	-20%	.
CN(C)CCCNc1cc(C(C)(C)C)nc2c(-c3ccccc3)cnn12	14%	.	-9%	-19%	10%	50µM*
COc1ccc(/C=C/C(=O)CC(=O)/C=C/c2cccc(O)c2OC)cc1O	.	?	.	.	.	32µM*!
CCOc1ccc(C(C)=O)cc1COc1ccc(-c2nnco2)cc1	.	.	50µM*	-11%	22%	-11%
SMILES	L3MBTL1 block	G9a block	BAZ2B block	JMJD2A Tudor	HP1b chromo inh	Sfp PPTase inh
CCN(CC)c1ccc(/C=N/n2c(-c3ccccc3Br)n[nH]c2=S)cc1	.	2.8µM*	?	?	?	?
Cc1cc(Cl)c(OCCOCCN2CCNCC2)c(Cl)c1	.	.	.	-5%	31%	.
CCN(C(=O)c1cn(CC)c(=O)c2cc(OC)c(OC)cc12)c1ccc(C)c(C)c1	.	1%[59 µM]	-5%	-17%	-9%	.
COc1cccc(/C(C#N)=C/c2c(-c3ccc(Cl)cc3)nc3c(C)cccn23)c1	-21%	10µM*	?	?	?	6%
CCC(C)(C)n1nnnc1C(c1ccc2ncccc2c1)N1CCN(c2nc3ccccc3s2)CC1 (configuration not stated)	-2%	?	-10%	-36%	2%	-14%
Cc1ccc(CNC(=O)CN2N=C(c3ccc(C)cc3)CCC2=O)cc1	.	-16%[59 µM]	-30%	-24%	-4%	.
CC(C)N(CC#CCC(O)(c1ccccc1)c1ccccc1)CCO	-4%	13µM*	79µM*	-2%[11.4 µM]	20%	45µM*
CC1CCN(S(=O)(=O)c2ccc(NC(=O)CN3CCCC3)cc2)CC1	.	10µM*	71µM*	4µM*	-26%	4%
COc1ccc(-n2c(=O)c(-c3cccs3)nc3cnc(OC)nc32)cc1	.	9%[0.501 µM]	.	.	.	13%
O=C(CCC(=O)N/N=C/c1cc(Cl)cc(Cl)c1O)NCc1ccccc1	6%	.	5%	28µM*	-2%	23%
Cc1cc(O)c2c(c1)OC1(C)CCC3C(C)(C)CCCC34COC2C14 (configuration not stated)	.	-50%[12.7 µM]	.	.	.	13%
O=C(O)c1ccc2cccnc2n1	.	35µM*	28µM*	7.1µM*	?	-59%
CCn1nc(C(=O)OCC(=O)NC(C)C)c2ccccc2c1=O	.	-4%	-4%	?	-11%	6%
O=C(O)C(Cc1c[nH]c2ccccc12)NS(=O)(=O)c1ccc2ccccc2c1 (configuration not stated)	-12%	-12%	-4%	-10%	31%	-11%
Cc1c(NC(=O)Nc2ccc(Cl)c(Cl)c2)sc(=S)n1C	.	.	.	?	-9%	.
COc1ccc(-c2nc(SCC(=O)Nc3ccccc3)c(-c3ccc(F)cc3)[nH]2)cc1OC	.	7%[59 µM]	-15%	-6%	15%	.
Cc1ccc(S(=O)(=O)c2nc(NCc3ccc4c(c3)OCO4)sc2Cl)cc1	-15%	32µM*	-1%	-30%	5%	0%
COCCCn1c(=N)c(C(=O)NC2CCCC2)cc2c(=O)n3ccccc3nc21	.	-22%[59 µM]	-14%	-5%	32%	.
CCOC(=O)c1c(C)nc2ccccc2c1-c1ccccc1	1%	0%[59 µM]	22%	28%	96%	79µM*
COc1ccc(C=C2C(=O)OC(C)(C)OC2=O)cc1OC	13%	-9%[2.33 µM]	-4%	-1%	63%	-12%
CCN(CC)C(=O)c1sc2c(c1C)c(=O)n(-c1ccc(C)c(C)c1)c(=O)n2CC(=O)Nc1ccc(F)cc1	.	4%[59 µM]	-8%	-26%	23%	.
CCOC(=O)c1c(C)[nH]c(NC(=O)NNC(=O)c2ccccc2Cl)c1C	5%	19%[2.33 µM]	4%	-16%	33%	.
CC1(C)CC(=O)C2=C(C1)c1c(ccc3ccccc13)NC2c1ccc(C(=O)O)cc1 (configuration not stated)	.	-11%	-3%	1%	28%	5%
O=C1NN(c2ccccc2)C(=O)/C1=C/c1cccs1	-15%	-11%[59 µM]	?	.	.	9%
CCN(CC)c1ccc(NC(=S)NC(=O)c2ccco2)cc1	?	28µM*	18µM*	28µM*	45µM*	35µM*
Cc1ccc(C(=O)CCS(=O)(=O)c2ccc(F)cc2)cc1	.	32µM*	-4%	-18%	44%	2%
